Results: PubChem BioAssay AID1961 (Sanford-Burnham Center for Chemical Genomics, 2009)
In all, about 290,000 compounds went through this assay and about 140 (0.048%) were called active.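 The calls were made as follows: active = activation above 40% with more than 50 cells counted in the well; inconclusive = wells holding fewer than 50 cells, flagged as toxic or sparse; inactive = the rest.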 Many of the other results were omitted from the sample, so actives are more common in it than they were.

What was measured:
[1] = GPR55 agonists via beta-arrestin recruitment, primary screen, imaging, U2OS cells, beta-arrestin-GFP redistribution (AID 1961); settings: measured here: cytotoxicity, cells analyzed, at 10 µM;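 also: U2OS osteosarcoma cells stably expressing GPR55 and beta-arrestin-GFP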;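 as to activation: plate controls were DMSO negative control for no effect and LPI positive control for full effect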
[2] = target: G-protein coupled receptor 55 (Homo sapiens) (UniProt Q9Y2T6); assay: as above; settings: at 10 µM, stronger effect = higher value
Chain of G-protein coupled receptor 55 (Homo sapiens) (Q9Y2T6 whole entry, looked up): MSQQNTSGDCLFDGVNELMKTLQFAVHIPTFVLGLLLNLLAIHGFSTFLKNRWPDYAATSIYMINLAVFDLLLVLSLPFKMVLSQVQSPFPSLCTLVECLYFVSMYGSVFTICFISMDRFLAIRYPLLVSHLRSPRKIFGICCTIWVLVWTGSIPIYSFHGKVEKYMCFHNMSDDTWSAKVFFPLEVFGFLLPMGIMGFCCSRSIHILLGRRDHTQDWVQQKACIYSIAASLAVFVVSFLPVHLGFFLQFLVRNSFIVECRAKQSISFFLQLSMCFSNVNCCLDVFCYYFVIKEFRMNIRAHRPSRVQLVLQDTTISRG

| SMILES | cell count [1] [cells] | activation [2] |
| --- | --- | --- |
| COc1cc(/C=C/c2cc(OC(C)=O)c3ccccc3n2)c(OC(C)=O)c([N+](=O)[O-])c1 | 366 | 0.2% (inactive) |
| CN(C)c1ccc(C(=O)/C=C/c2ccccc2)cc1 | 254 | -0.3% (inactive) |
| CCc1ccccc1NC(=O)c1ccc(-c2csc(C)n2)cc1 | 398 | -0.1% (inactive) |
| Cc1ccc(C(=O)NC2(C(F)(F)F)NC(=O)N(c3ccc(Cl)cc3)C2=O)cc1 (centres undefined) | 333 | -0.3% (inactive) |
| O=C(O)c1cccc(CSc2nnc(-c3ccc(Cl)cc3)o2)c1 | 424 | 0.2% (inactive) |
| O=C(N/N=C\c1cccnc1)c1ccc(Cl)cc1Cl | 331 | 0.3% (inactive) |
| CCCN1C(=O)/C(=C2/C=Cc3ccccc3N2CC)SC1=S | 237 | -0.4% (inactive) |
| CCC1Sc2ccc(S(=O)(=O)CCC(=O)Nc3cc(C)ccn3)cc2NC1=O (centres undefined) | 341 | -0.1% (inactive) |
| COc1ccc(S(=O)(=O)NCCSC(C)(C)C)cc1Cl | 346 | -0.1% (inactive) |
| O=C(CSc1nnc(CNc2ccc(F)cc2)n1CC1CCCO1)N1CCOCC1 (centres undefined) | 336 | 0.2% (inactive) |
| COc1ccc(N2CCN(C(=O)c3cc(=O)c4ccc(C)cc4o3)CC2)cc1 | 331 | -0.2% (inactive) |
| CCC1(C)Cc2c(sc3c2c(=O)n(C)c2nnc(SCCc4ccccc4)n32)CO1 (centres undefined) | 322 | -0.2% (inactive) |
| CCOc1ccc(C=NCC(O)c2ccccc2)cc1 (centres undefined) | 365 | -0.1% (inactive) |
| Cc1ccc(N(CC(=O)NC2CCCC2)C(=O)Cn2nnc(-c3ccccc3F)n2)cc1 | 388 | 0% (inactive) |
| CC(C)(C)C1=CC=C(C(C)(C)C)C(=O)C1=O | 365 | 24.1% (inactive) |
| COc1ccccc1P(=O)(c1ccccc1)c1ccc([N+](=O)[O-])cc1 (centres undefined) | 384 | 0.2% (inactive) |
| Cn1c(=O)c(C(=O)COC(=O)c2cc(-c3ccco3)nc3ccccc23)c(N)n(Cc2ccccc2)c1=O | 365 | 8.3% (inactive) |
| COc1ccc(CN2CCNC(=O)C2CC(=O)NC2CCC2)c(OC)c1 (centres undefined) | 341 | -0.1% (inactive) |
| Cc1ccc(SC[C@H](Cc2ccccc2)N2CCN(CCc3ccccc3)CCC2=O)cc1 | 347 | -0.1% (inactive) |
| COc1cccc(-c2nnc3n2N=C(c2cc(OC)ccc2OC)CS3)c1 | 449 | -0.1% (inactive) |
| COc1cc(/C=C(\NC(=O)c2ccccc2)C(=O)NCC(=O)O)c([N+](=O)[O-])cc1OC | 349 | -0.1% (inactive) |

| SMILES | cell count [1] [cells] | activation [2] |
| --- | --- | --- |
| Cc1ccc(C(=O)NC(=S)/C=C2\N(C)c3ccccc3C2(C)C)cc1 | 272 | 0.2% (inactive) |
| Cc1c(C2N3CC4(C)CN2CC(C)(C3)C4=O)c2ccccc2n1C (centres undefined) | 309 | 0.1% (inactive) |
| COc1ccccc1NC(=O)CSCc1ccc([N+](=O)[O-])cc1 | 415 | -0.1% (inactive) |
| Cc1nn2c(C(F)(F)F)c3c(nc2c1-c1ccccc1)CCC3 | 390 | 0.4% (inactive) |
| CC(C)(C)C1=CC(=Nc2ccccc2N)C=C(C(C)(C)C)C1=O | 328 | -0.1% (inactive) |
| CCCc1cc(=O)n2[nH]c(C)c(-c3ccc(OC)cc3)c2n1 | 417 | -0.1% (inactive) |
| CC(=O)NC1(C(F)(F)F)C(=O)N(Cc2ccccc2)C2=C1C(=O)CC(C)(C)C2 (centres undefined) | 419 | 0.2% (inactive) |
| CN(C)c1ccc(/C=C/C(=O)c2ccccc2O)cc1 | 238 | 0.1% (inactive) |
| COc1ccc(CN2C(=O)c3cccc4cccc(c34)C2=O)cc1 | 353 | -0.1% (inactive) |
| Fc1cccc(NCCc2c[nH]c3ccccc23)n1 | 334 | -0.2% (inactive) |
| O=C1c2ccccc2C(=O)N1Cc1cccnc1 | 406 | -0.2% (inactive) |
| COc1ccc(CN2C(=O)c3ccccc3C2=O)cc1 | 379 | 0.6% (inactive) |
| Cc1cccc2nc(COc3ccc4ccccc4c3Br)cn12 | 340 | 0.4% (inactive) |
| CCOC(=O)C(CC)(CCC(=O)OC)c1csc(Nc2ccccc2O)n1 (centres undefined) | 367 | -0.1% (inactive) |
| CCOC(=O)CS(=O)(=O)c1nc(-c2ccccc2)cc(C(F)(F)F)n1 | 302 | 49.8% (active) |
| CC1=NNC(=O)/C1=C\c1cn(-c2ccccc2)nc1-c1ccc(F)cc1 | 406 | 2.4% (inactive) |
| CCN(CC)C(=O)CSc1nnc(-c2ccccc2)n1-c1ccccc1 | 281 | 0.2% (inactive) |
| Cc1ccc2oc(=O)cc(CN3CCN(Cc4ccccc4)CC3)c2c1 | 335 | 0% (inactive) |
| c1ccc(-c2cnn3c(-c4ccccc4)c(-c4ccccc4)nc3n2)cc1 | 310 | 42.5% (active) |
| CC1=NNC(=O)/C1=C\c1cn(-c2ccccc2)nc1-c1ccccc1 | 396 | 68.5% (active) |
| Cc1nnc(SC(C)C)n(N)c1=O | 256 | -1.1% (inactive) |
